HIV Env fusion: inhibitors of HIV Env-mediated cell fusion. HeLa-JRFL Env/CEM21 cell fusion, luciferase. inhibition, % at 12.3 µM. hit rate 1.1% among 360,000. AID 651610;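 active = mean replicate inhibition score of at least 50 and every replicate individually at or above 50; inconclusive = only one of the two criteria met; inactive = mean below 50 and not all replicates reaching 50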
CFTR F508del cor: CFTR F508del correction in bronchial cells | CFBE cells, YFP halide quenching; stimulated with forskolin plus potentiator P3; % fluorescence drop versus neutral controls | activity (quench increase), % at 7.58 µM | hit rate 0.36% among 350,000;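 active = mean added fluorescence quench of at least 8% versus neutral control, with both replicates also reaching 8%; inconclusive = only one of the mean or replicate conditions met; inactive = mean below 8% and not both replicates reaching 8%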;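 note: cells transiently co-express mutant CFTR-F508del with the halide-sensitive YFP; corrector assay measuring rescue of mutant channel to the surface after 24 h compound exposure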
INS-1E GSIS act: GLuc luminescence reporter in INS-1E cells, primary screen for activators of glucose-dependent secretion of insulin. INS-1E GLuc reporter insulin secretion, 2-3 h. activation, % at 16.6 µM. hit rate 0.61% among 370,000. AID 743287;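 active = lowest replicate activation of at least 40%, so every replicate reaches that level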
Wnt act: Wnt/beta-catenin pathway activation. hit rate 1.2% among 300,000. Wnt/beta-catenin reporter cell assay, activator, plate reader. activation, % at 9.35 µM. AID 743398; in the data active = activation above about 30%, passing the limit was not always enough; inconclusive = no clear call, values can overlap the other calls
MITF TRPM1 HTS: increases MITF-driven TRPM1 promoter luciferase signal; SK-MEL-5 TRPM1-promoter luciferase, 24 h; % of positive control, neutral wells = 0; AID 588334; hit rate 0.75% among 300,000; activation, % at 12.5 µM;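 active = mean activation of at least 80% with every replicate also reaching 80%; inconclusive = mean reaches 80% but some replicate falls short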
Hits are given with their value; - = inactive; ? = inconclusive; . = not tested or not shown; [ ] = another dose, or the depositor's remark. Compounds with a hit are over-represented: about 2.7% of the library has one in this group of screens.

SMILES	HIV Env fusion	CFTR F508del cor	INS-1E GSIS act	Wnt act	MITF TRPM1 HTS
COCC(=O)Nc1ccc2c(c1)C(=O)N(C)C[C@H](OC)[C@@H](C)CN(Cc1ccncc1)[C@@H](C)CO2	-	-	-	.	.
COc1ccc(OC(=O)N(C)C[C@H]2OCc3ccccc3-c3ccccc3C(=O)N([C@@H](C)CO)C[C@H]2C)cc1	-	-	-	.	.
O=C(C[C@@H]1CC[C@H]2[C@@H](COC[C@@H](O)CN2S(=O)(=O)c2ccccc2)O1)NCCN1CCCCC1	-	-	-	.	.
O=C(CN1C(=O)CCC1=O)Nc1cccc2c1C(=O)NC2=O	-	-	41	-	-
Cc1ccc(C)n1-n1cnc2sc(-c3ccccc3)cc2c1=O	.	.	-	.	-
CCCN(Cc1nnc(-c2ccccc2Cl)o1)C(=O)c1cc2ccccc2o1	-	-	63	-	-
CCCNC(=O)C[C@@H]1C[C@H]2c3cc(NS(=O)(=O)c4cccc(OC)c4)ccc3O[C@H]2[C@@H](CO)O1	.	-	-	.	.
CCC(=O)Nc1ccc(Cl)c(NC(=S)NC(=O)COc2ccccc2)c1	-	-	-	-	-
CN(C)S(=O)(=O)c1ccc2nc(NC(=O)c3cccnc3)sc2c1	-	.	.	38	-
CC(C)CCNc1nc(N)c([N+](=O)[O-])c(NCCO)n1	-	-	-	-	-
C[C@H](CO)N1C[C@H](C)[C@H](CN(C)C(=O)Nc2cccc3ccccc23)Oc2ccc(NC(=O)Nc3ccc(C(F)(F)F)cc3)cc2C1=O	56[16.7 µM]	-	-	.	.
C[C@@H]1CN([C@H](C)CO)C(=O)c2cccc(NC(=O)c3ccncc3)c2O[C@@H]1CN(C)Cc1ccc(C(=O)O)cc1	113.9	-	-	-	-
CSc1ccccc1NC(=O)c1cc(-c2ccc3c(c2)OCO3)on1	-	-	-	-	-
CCOC(=O)c1c(N)sc2c(OCC)c(Br)ccc12	.	-	-	-	-
CCCC(=O)Nc1ccc(C(=O)COC(=O)C2CC2C)cc1 (stereo unspecified)	-	-	-	45	-
NC(=S)NN=C1CCCCCCCCCC1	.	-	54.7	-	-
CN(C)C(=O)C[C@@H]1C[C@@H]2c3cc(NS(=O)(=O)c4ccc(F)cc4)ccc3O[C@@H]2[C@H](CO)O1	-	-	-	.	.
CO[C@@H]1CN(C)C(=O)c2ccc(NS(C)(=O)=O)cc2OC[C@@H](C)N(CCC(F)(F)F)C[C@H]1C	-	-	-	.	.
C/C=C/c1cccc(-c2nc(C(=O)NC3CCC3)cc3c2[C@@H](CCO)N([S@](=O)C(C)(C)C)C3)c1	.	.	-	.	.
O=C(c1cc(COc2c(F)cccc2F)on1)N1C[C@H]2CC[C@H]1C2	-	-	-	34	-
O=CNc1cc(-c2ccc(C(=O)NC3CC3)cc2)cn2c(-c3ccccc3)cnc12	-	13.7	-	-	.
C[C@@H]1CN(C)C(=O)c2cc(NS(C)(=O)=O)ccc2O[C@@H]1CN(C)C	.	.	-	.	.
Cc1cc(C)n2nc(C)c(-c3ccc(Cl)cc3)c2n1	-	-	-	-	-
Nc1cc(SCc2ccc([N+](=O)[O-])cc2)ncn1	-	-	-	37	-
C[C@@H]1CN([C@@H](C)CO)C(=O)c2cc(C#Cc3cccnc3)cnc2O[C@H]1CN(C)C	-	-	-	.	.
SMILES	HIV Env fusion	CFTR F508del cor	INS-1E GSIS act	Wnt act	MITF TRPM1 HTS
N#C/C(=C\c1ccc(O)c(Br)c1)C(=O)NCc1ccccc1	-	-	-	-	-
COc1ccc(C(=O)Nc2nnc(SCC(=O)Nc3ccc(NC(C)=O)cc3)s2)c(OC)c1	-	-	-	36	-
O=C(CSc1nnc(-c2ccco2)n1Cc1ccccc1)c1ccccc1	.	.	.	.	91
O=C(Nc1nc2ccc(S(=O)(=O)N3CCCCC3)cc2s1)c1cccnc1	-	.	-	-	-
N#CCCN(C(=O)CSc1nc2ccccc2c(=O)[nH]1)c1ccc(F)cc1	81.0	-	-	-	-
O=C(Nc1ccc(Cl)cc1)Nc1ccccc1Sc1ncc([N+](=O)[O-])s1	-	-	-	33	-
CCCNC(=O)N1CC2(C1)CN(C(=O)CCC)[C@@H](CO)c1[nH]c3cc(OC)ccc3c12	.	-	-	.	.
C[C@@H]1CCCCO[C@@H](CN(C)C)[C@H](C)CN([C@H](C)CO)C(=O)c2cc(NC(=O)C3CCCCC3)ccc2O1	-	-	-	.	.
N#Cc1cccc(-c2ccc([C@@H]3[C@@H]4CN(S(=O)(=O)c5ccc(-c6ccccc6)cc5)C[C@H]3N4)cc2)c1	.	-	556	.	.
Cc1ccccc1CSCc1ccc(C(=O)NCCCN2CCOCC2)o1	-	-	46.1	-	-
CCCNC(=O)C[C@@H]1C[C@@H]2c3cc(NS(=O)(=O)c4ccc(F)cc4)ccc3O[C@@H]2[C@@H](CO)O1	-	-	-	.	.
CC1CCC2(CC1)NC(=O)N(CC(=O)N(Cc1ccccc1)C(C)(C)C)C2=O (stereo unspecified)	-	-	-	-	-
CC1(C)CC(=O)C2=C(C1)N(c1ccc(F)cc1)C(=O)CC2c1cccnc1 (stereo unspecified)	-	-	-	-	-
O=C(Nc1cccc(NC(=O)c2ccccc2Cl)c1)c1cccs1	-	-	-	-	.
CCCCc1ccc(Nc2ncnc3nc[nH]c23)cc1	-	-	.	-	105
Cc1ccc(-n2nnnc2-c2nc3ccccc3s2)cc1	-	.	-	.	-
Cc1ccc(NC(=O)CSc2nn(-c3ccc(Cl)cc3)c(=S)s2)cc1S(=O)(=O)N(C)C	83	.	-	-	-
C[C@H](CO)N1C[C@H](C)[C@@H](CN(C)S(=O)(=O)c2ccccc2)OCCCC[C@H](C)Oc2ccc(NS(=O)(=O)c3ccc(F)cc3)cc2C1=O	-	-	-	.	.
O=C(C[C@@H]1C[C@H]2c3cc(NC(=O)C4CCOCC4)ccc3O[C@H]2[C@@H](CO)O1)NCc1ccccc1	90.2[16.7 µM]	-	-	.	.
C[C@@H]1CN([C@H](C)CO)S(=O)(=O)c2ccc(C3=CCCC3)cc2O[C@@H]1CN(C)Cc1ccccc1	?	-	-	.	.
CCn1cnc2cc(NCc3ccncc3)ccc21	-	.	.	-	-
S=C(NN=C(c1ccccc1)c1ccccn1)N(Cc1ccccn1)Cc1ccccn1	76.2	-	-	-	-
Cc1ccc(Nc2nc(N)nc(CN3CCN(Cc4ccc5c(c4)OCO5)CC3)n2)cc1C	-	-	-	-	-
O=c1cc(-c2ccccc2)oc2ccc(Cl)cc12	-	-	-	47	.
Oc1ccc(-c2nc(-c3ccc(F)cc3)c(-c3ccncc3)[nH]2)cc1	57	-	.	-	-
SMILES	HIV Env fusion	CFTR F508del cor	INS-1E GSIS act	Wnt act	MITF TRPM1 HTS
Cc1ccc(C(=O)OCC(=O)NCC2CCCO2)c(C)c1 (stereo unspecified)	-	-	-	-	-
O=C(C[C@H]1C[C@@H]2c3cc(NC(=O)C4CCOCC4)ccc3O[C@@H]2[C@@H](CO)O1)NCc1ccccc1F	82.0[16.7 µM]	-	-	.	.
C[C@H](CO)N1C[C@H](C)[C@H](CN(C)S(=O)(=O)c2cccs2)Oc2ccc(NC(=O)Nc3ccccc3)cc2CC1=O	105[16.7 µM]	-	-	.	.
COc1ccc(S(=O)(=O)N(C)C[C@H]2Oc3ccc(NS(=O)(=O)c4ccc(Cl)cc4)cc3CC(=O)N([C@@H](C)CO)C[C@H]2C)cc1	-	-	-	.	.
Cc1ccc(-c2ccc3c(c2)O[C@@H](CN(C)Cc2cccnc2)[C@@H](C)CN([C@@H](C)CO)S3(=O)=O)cc1	-	-	-	.	.
CCOC(=O)c1c(C)[nH]c(C(=O)N/N=C/c2ccc(OC)c(OC)c2)c1C	-	9.8	-	-	-

From PubChem BioAssay
